According to PubChem BioAssay:
Records with an inconclusive call do not appear. Activity calls are given as the source filed them. Cut-off read from the data, not from the text of the source, unless noted: active = percent of DMSO control GFP below about 86%; inactive = the rest, inconclusive results apart.

Key:
[1] = yeast TOR pathway RPL19A-GFP modulators, primary screen, cell-based, S. cerevisiae, multiplex flow cytometry (AID 1862);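 note: lower values mimic rapamycin by blocking the RPL19A rise seen in DMSO cells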; details: S. cerevisiae RPL19A-GFP strain, flow cytometry fluorescence, 3 h; at 10 µM; stronger effect = lower value
[2] = modulators of MEP2-GFP levels in yeast, primary screen, S. cerevisiae, multiplex flow cytometry (AID 1867;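 active = GFP response, as percent of the DMSO control, above the screen-wide mean plus 3 SD, about 139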;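 note: median GFP channel fluorescence of barcode-gated MEP2-GFP cells measured by flow cytometry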); details: S. cerevisiae MEP2-GFP strain, 3 h, at 10 µM, stronger effect = higher value, 100% means same as DMSO wells
[3] = modulators of CIT2-GFP expression in yeast, primary screen, S. cerevisiae, GFP fusion, multiplex flow cytometry (AID 1870;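 active = percent response above a set limit, the screen-wide mean plus 3 SD, cut at about 130% in these data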;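 note: barcoded CIT2-GFP strain pooled with four other GFP strains with rapamycin as positive control; median GFP fluorescence per well over plate mean of DMSO wells so 100% = DMSO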); details: 3 h, at 10 µM, stronger effect = higher value
[4] = modulators of LAP4-GFP expression in yeast, primary screen, S. cerevisiae, multiplex flow cytometry (AID 1873;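 active = GFP signal, as percent of the solvent control, above the screen mean plus 3 SD, about 149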); details: 3 h, at 10 µM, stronger effect = higher value
[5] = modulators of AGP1-GFP expression in yeast TOR pathway, primary screen, cell-based, multiplex flow cytometry, S. cerevisiae (AID 1887;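 active = GFP signal above the screen-wide mean plus 3 SD, that is over about 124.5% of the solvent control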;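 note: AGP1-GFP fusion strain of S. cerevisiae within a five-strain barcoded multiplex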); details: 3 h, at 10 µM, stronger effect = higher value
[6] = inhibitors of CD8+ T cell-vesicle binding, pilot screen, LFA-1/ICAM-1 modulator project, MLPCN validation set, flow cytometry (AID 2523;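 active = response below a set limit, under 55% cells CD8-positive and vesicle-bound, and CD8 cells' 90th-percentile brightness under 279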;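 for vesicle binding response: mean PE anti-B7-1 fluorescence of CD8+ cells relative to row control; 100% = QL9-loaded vesicles with DMSO vehicle in the same plate row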); details: 2C mouse CD8+ T cells, at 7 µM, stronger effect = lower value; double positive events: measured here: CD8+/vesicle+ event percentage
[7] = molecular target: Integrin beta-1 (Homo sapiens) + Integrin alpha-4 (Homo sapiens) (UniProt P13612+P05556); test: inhibition of HUTS-21 binding to VLA-4, pilot screen, VLA-4 allosteric modulator project, U937 cells, HUTS-21 mAb, flow cytometry, validation set (AID 2674;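 active = inhibition above 50%, about 3 SD of the validation set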;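 note: antibody binding induced by the VLA-4 ligand LDV present at three times its Kd; 0% = LDV ligand with antibody and no compound and 100% = antibody without LDV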); details: HUTS-21 LIBS mAb binding, at 6.7 µM, stronger effect = higher value, binding induced by LDV ligand
Sequence of Integrin beta-1 (Homo sapiens) + Integrin alpha-4 (Homo sapiens) (P05556 whole entry, looked up): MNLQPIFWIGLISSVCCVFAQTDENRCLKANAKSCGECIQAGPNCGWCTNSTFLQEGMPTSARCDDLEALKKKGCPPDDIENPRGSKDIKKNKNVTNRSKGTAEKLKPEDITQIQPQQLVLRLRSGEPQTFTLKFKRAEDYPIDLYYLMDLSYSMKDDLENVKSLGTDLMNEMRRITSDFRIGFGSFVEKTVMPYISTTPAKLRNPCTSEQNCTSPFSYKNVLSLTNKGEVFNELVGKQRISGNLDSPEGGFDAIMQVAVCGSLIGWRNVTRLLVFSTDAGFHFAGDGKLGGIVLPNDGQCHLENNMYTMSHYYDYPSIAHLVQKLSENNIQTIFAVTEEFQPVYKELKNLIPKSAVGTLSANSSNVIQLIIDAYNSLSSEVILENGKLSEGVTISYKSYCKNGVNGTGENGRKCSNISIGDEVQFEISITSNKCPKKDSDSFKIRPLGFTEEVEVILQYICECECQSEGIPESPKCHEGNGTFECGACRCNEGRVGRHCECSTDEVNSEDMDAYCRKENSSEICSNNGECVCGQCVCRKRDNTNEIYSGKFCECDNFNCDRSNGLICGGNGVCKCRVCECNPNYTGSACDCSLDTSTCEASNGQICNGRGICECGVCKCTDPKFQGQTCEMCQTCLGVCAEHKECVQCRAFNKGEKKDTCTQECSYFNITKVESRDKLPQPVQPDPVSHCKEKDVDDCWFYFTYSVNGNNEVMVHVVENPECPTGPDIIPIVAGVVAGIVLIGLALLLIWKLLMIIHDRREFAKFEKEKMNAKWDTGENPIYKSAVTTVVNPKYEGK
Sequence of Integrin beta-1 (Homo sapiens) + Integrin alpha-4 (Homo sapiens) (P13612 whole entry, looked up): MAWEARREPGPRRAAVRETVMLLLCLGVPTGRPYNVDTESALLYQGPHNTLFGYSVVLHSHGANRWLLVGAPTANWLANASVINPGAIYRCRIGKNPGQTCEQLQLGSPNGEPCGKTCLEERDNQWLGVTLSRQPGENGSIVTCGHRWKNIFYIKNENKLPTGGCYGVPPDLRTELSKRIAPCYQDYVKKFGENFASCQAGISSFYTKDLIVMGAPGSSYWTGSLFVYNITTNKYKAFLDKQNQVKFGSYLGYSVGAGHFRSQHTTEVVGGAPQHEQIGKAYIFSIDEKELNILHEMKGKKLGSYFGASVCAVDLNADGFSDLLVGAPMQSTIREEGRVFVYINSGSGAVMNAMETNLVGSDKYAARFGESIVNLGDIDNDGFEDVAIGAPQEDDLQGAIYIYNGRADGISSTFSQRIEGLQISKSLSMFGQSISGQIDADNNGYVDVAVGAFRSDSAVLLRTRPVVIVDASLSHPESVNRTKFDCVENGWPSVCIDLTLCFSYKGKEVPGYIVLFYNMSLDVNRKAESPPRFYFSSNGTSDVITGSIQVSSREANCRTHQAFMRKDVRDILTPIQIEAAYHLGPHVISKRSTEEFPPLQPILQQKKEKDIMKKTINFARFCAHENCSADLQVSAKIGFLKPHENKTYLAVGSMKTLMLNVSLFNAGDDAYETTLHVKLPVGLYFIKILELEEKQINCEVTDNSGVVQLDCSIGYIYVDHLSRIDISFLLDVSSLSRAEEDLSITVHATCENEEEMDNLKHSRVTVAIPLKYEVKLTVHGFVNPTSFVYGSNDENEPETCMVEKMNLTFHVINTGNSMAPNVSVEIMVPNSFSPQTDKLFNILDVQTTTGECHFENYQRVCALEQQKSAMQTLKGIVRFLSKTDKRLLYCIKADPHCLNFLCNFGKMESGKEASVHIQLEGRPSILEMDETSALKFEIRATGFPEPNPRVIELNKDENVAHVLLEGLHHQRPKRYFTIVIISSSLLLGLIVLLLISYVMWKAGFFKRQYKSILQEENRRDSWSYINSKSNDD

[8] = superoxide lowering in aged yeast cells, pilot screen, validation compound set (AID 2706;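 active = superoxide response below 65% of plate, a cut near 3 SD across the whole screen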;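 note: yeast exposed to compound for one week at 30 degrees C before staining; 100% = mean of all compound wells on the same plate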); details: S. cerevisiae aging, superoxide DHE fluorescence; at 10 µM; stronger effect = lower value
[9] = molecular target: Beta-adrenergic receptor kinase 1 (Homo sapiens) (UniProt P25098); test: GRK2 binders displacing RNA aptamer, biochemical, validation, human GRK2, bead flow cytometry (AID 488806;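 active = aptamer binding inhibition above 30%, about 3 SD of noise from non-fluorescent compounds; inactive = inhibition at or below 30%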); details: bead-bound GRK2, FAM-aptamer displacement, at 10 µM, stronger effect = higher value
Sequence of Beta-adrenergic receptor kinase 1 (Homo sapiens) (P25098 whole entry, looked up): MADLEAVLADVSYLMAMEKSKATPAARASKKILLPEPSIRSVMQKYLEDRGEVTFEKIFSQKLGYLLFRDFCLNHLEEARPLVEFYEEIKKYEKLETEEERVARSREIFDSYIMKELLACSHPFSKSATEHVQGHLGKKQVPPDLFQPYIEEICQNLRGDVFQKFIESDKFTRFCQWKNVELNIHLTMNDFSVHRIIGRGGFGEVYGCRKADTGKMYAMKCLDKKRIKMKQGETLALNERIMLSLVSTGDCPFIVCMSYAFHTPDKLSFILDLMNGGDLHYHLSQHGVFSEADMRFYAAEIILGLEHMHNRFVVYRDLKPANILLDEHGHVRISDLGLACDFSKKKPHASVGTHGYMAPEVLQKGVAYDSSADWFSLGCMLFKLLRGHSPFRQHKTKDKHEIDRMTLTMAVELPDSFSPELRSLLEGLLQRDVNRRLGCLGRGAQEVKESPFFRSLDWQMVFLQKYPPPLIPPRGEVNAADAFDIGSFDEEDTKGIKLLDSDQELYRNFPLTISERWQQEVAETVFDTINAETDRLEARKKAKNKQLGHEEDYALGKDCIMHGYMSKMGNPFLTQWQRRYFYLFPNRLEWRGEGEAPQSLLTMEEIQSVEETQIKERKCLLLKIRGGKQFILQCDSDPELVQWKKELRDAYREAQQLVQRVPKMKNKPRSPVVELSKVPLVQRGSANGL

[10] = molecular target: Beta-2 adrenergic receptor (Homo sapiens) (UniProt P07550); test: beta2AR agonists driving receptor internalization, pilot screen, cell-based, FAP fluorogen, flow cytometry, validation set (AID 504459;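 active = percent response above 42, roughly 3 SD of non-fluorescent test compounds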;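 note: agonist-driven loss of surface beta2AR via internalization measured by FAP dye flow cytometry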); details: Am2.2-beta2AR cells, FAP surface receptor flow cytometry; at 10 µM; stronger effect = higher value
Sequence of Beta-2 adrenergic receptor (Homo sapiens) (P07550 whole entry, looked up): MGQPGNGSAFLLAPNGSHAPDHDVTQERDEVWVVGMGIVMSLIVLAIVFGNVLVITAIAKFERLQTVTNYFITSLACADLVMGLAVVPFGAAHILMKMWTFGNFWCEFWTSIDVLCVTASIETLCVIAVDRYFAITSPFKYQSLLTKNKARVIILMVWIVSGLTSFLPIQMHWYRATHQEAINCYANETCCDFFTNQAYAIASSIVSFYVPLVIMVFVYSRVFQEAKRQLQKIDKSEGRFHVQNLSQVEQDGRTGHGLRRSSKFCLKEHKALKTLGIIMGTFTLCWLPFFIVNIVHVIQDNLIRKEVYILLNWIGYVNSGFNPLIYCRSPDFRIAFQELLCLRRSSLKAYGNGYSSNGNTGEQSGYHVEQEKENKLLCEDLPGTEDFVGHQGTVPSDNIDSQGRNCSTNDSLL

[11] = molecular target: AP-2 complex subunit beta (Homo sapiens) (UniProt P63010); test: inhibitors of arrestin peptide binding to AP2, pilot screen, biochemical, validation set, GST-AP2 beads, flow cytometry (AID 504541;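 active = inhibition above 54%, about 3 SD of non-fluorescent compounds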;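 note: AP2 carries R879A mutation and is captured from E. coli lysate; bead-bound FITC arrestin peptide fluorescence measuring arrestin peptide binding to AP2; 0% = DMSO wells and 100% = excess unlabeled arrestin peptide control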); details: FITC arrestin peptide, at 10 µM, stronger effect = higher value, AP2 beta2 appendage fragment, R879A mutant
Sequence of AP-2 complex subunit beta (Homo sapiens) (P63010 whole entry, looked up, the tested form may be a part, one chain of several): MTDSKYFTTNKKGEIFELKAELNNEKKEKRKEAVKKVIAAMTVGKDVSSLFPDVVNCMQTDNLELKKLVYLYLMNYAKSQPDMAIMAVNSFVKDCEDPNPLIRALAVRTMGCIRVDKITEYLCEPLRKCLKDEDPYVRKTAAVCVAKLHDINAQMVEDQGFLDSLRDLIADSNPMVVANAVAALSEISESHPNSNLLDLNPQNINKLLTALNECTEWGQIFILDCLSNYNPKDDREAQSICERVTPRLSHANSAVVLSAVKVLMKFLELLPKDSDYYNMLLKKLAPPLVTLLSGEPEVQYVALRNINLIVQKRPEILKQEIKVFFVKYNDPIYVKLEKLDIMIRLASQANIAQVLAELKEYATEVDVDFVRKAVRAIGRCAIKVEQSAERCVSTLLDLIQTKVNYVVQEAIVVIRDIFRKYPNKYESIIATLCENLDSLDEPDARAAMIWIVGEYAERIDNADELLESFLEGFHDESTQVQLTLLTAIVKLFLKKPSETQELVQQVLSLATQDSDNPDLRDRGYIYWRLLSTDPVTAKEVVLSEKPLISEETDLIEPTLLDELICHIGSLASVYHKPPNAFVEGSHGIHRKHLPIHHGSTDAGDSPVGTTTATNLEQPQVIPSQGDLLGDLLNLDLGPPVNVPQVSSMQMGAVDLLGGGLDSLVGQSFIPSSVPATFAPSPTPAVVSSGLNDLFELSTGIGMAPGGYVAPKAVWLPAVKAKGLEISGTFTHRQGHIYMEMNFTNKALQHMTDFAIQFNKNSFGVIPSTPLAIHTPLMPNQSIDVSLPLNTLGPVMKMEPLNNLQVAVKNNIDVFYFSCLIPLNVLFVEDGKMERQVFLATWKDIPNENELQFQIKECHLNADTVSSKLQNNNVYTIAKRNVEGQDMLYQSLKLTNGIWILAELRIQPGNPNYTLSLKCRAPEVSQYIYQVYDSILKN

[12] = yeast V-ATPase proton transport modulators, S. cerevisiae, pHLuorin, HTS validation (AID 504600; in the data active = response above about 15%;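 note: plate controls were DMSO for no effect and reference compound for full effect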); details: S. cerevisiae pHLuorin cytosolic pH, at 10 µM, stronger effect = higher value
[13] = test system: anti-desmoglein-3 scFv antibody binding to human DSG3; test: inhibitors of anti-DSG3 scFv binding to DSG3, pilot screen, biochemical, validation compound set, bead-based, flow cytometry (AID 588368;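 active = binding below the plate cutoff, the plate median minus 3 SD, with a reading above zero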;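 note: signal is the median channel fluorescence of bead-bound GFP antibody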); details: Protein G beads, DSG3-Fc, scFv-GFP binding, at 10 µM, stronger effect = lower value
[14] = inhibitors of fungal efflux pumps CDR1, CDR2, MDR1, pilot screen, validation compound set, multiplex, phenotypic (AID 588506;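 active = efflux inhibition above 0.42, the validation set average plus 4 SD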;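 note: Nile Red retained in cells so higher fluorescence means more efflux inhibition; 0 = negative control wells and 1 = enniatin B 25 µM full block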); details: S. cerevisiae pump-expressing triplex, Nile Red efflux flow cytometry; at 10 µM; stronger effect = higher value; the pumps come from Candida albicans
[15] = molecular target: ATP-binding cassette sub-family B member 6 (Homo sapiens) (UniProt Q9NP58); test: ABCB6 transporter inhibitors, pilot screen, K562-ABCB6 cells, flow cytometry, validation set (AID 588550;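 active = inhibition above the screen-wide mean plus 3 SD, about 51%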;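 note: 0% = DMSO wells and 100% = benzethonium chloride 70 µM positive control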); details: K562-ABCB6 porphyrin accumulation, 1 h, at 10 µM, stronger effect = higher value
Sequence of ATP-binding cassette sub-family B member 6 (Homo sapiens) (Q9NP58 whole entry, looked up): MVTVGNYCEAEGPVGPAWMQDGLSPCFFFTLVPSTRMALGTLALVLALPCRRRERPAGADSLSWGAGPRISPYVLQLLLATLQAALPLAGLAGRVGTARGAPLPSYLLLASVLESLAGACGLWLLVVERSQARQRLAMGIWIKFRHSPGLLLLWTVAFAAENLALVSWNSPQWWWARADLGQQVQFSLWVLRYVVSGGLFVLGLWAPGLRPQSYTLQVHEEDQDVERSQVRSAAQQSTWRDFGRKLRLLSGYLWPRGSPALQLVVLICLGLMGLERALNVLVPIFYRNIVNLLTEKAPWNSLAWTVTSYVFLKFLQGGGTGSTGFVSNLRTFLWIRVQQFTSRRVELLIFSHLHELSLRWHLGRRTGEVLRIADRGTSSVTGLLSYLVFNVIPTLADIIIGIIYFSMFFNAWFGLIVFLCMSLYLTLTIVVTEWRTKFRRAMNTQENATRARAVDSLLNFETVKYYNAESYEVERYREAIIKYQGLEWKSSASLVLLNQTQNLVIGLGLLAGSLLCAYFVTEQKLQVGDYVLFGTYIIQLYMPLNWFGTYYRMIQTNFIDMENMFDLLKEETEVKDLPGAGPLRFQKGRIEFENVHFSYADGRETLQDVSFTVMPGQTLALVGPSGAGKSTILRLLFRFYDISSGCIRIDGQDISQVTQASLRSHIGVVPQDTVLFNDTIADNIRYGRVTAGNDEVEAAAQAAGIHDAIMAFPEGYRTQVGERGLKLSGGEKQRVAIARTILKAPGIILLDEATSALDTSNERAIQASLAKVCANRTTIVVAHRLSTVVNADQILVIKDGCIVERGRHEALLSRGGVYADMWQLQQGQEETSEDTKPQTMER

[16] = promoters of myeloid differentiation in arrested cells, primary screen, cell-based, GFP/MAC1 double positive, flow cytometry, validation set (AID 588685;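 active = differentiation response of at least 50%, scaled between solvent and reference control, from cells with both markers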;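 note: compound exposure lasts four days before antibody staining and flow analysis; 0% = DMSO wells and 100% = 5 µM fulvestrant positive control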); details: ER-HoxA9 marrow cells, stronger effect = higher value, normalized: vehicle 0, fulvestrant 100

COc1ccc(Cc2noc(CN(C)CCN3CCc4ccccc4C3)n2)cc1OC
inactive: percent of DMSO control GFP [1] 103% | GFP response vs DMSO [2] 105% | percent response of DMSO control [3] 109% | GFP response vs DMSO [4] 91.4% | GFP response, % of DMSO [5] 103% | vesicle binding response [6] 232% | inhibition [7] -8.75% | superoxide response (% of plate) [8] 95% | aptamer binding inhibition [9] 6% | response [10] -6.59% | inhibition [11] -8.41% | response [12] 0.56% | binding (% of control) [13] 104% | efflux inhibition (fraction of control) [14] -0.1 | inhibition [15] -12% | differentiation response [16] 5.13%
65.2%: double positive events [6]

c1cnc(N2CCN(Cc3ccc4c(c3)OCO4)CC2)nc1
73.9%: double positive events [6]
inactive: percent of DMSO control GFP [1] 101% | GFP response vs DMSO [2] 101% | percent response of DMSO control [3] 102% | GFP response vs DMSO [4] 97% | GFP response, % of DMSO [5] 103% | vesicle binding response [6] 330% | inhibition [7] 2.93% | superoxide response (% of plate) [8] 103% | aptamer binding inhibition [9] -1% | response [10] 2.78% | inhibition [11] 2.85% | response [12] 0.81% | binding (% of control) [13] 105% | efflux inhibition (fraction of control) [14] 0.235 | inhibition [15] 2% | differentiation response [16] -13.3%

c1ccc(Cn2ncc3c(Nc4ccccc4)ncnc32)cc1
inactive: percent of DMSO control GFP [1] 96.7% | GFP response vs DMSO [2] 106% | percent response of DMSO control [3] 103% | GFP response vs DMSO [4] 117% | GFP response, % of DMSO [5] 107% | vesicle binding response [6] 244% | inhibition [7] 9.95% | superoxide response (% of plate) [8] 121% | aptamer binding inhibition [9] -1% | response [10] -42.2% | inhibition [11] 9.49% | response [12] 3.17% | binding (% of control) [13] 101% | efflux inhibition (fraction of control) [14] 0.08 | inhibition [15] 2% | differentiation response [16] -8.93%
63.6%: double positive events [6]

O=Cc1ccc(O)c(O)c1
inactive: percent of DMSO control GFP [1] 106% | GFP response vs DMSO [2] 99.7% | percent response of DMSO control [3] 107% | GFP response vs DMSO [4] 98% | GFP response, % of DMSO [5] 108% | vesicle binding response [6] 145% | inhibition [7] 8.29% | superoxide response (% of plate) [8] 99.7% | aptamer binding inhibition [9] 6% | response [10] 0.09% | inhibition [11] 6.09% | response [12] -5.24% | binding (% of control) [13] 105% | efflux inhibition (fraction of control) [14] -0.11 | inhibition [15] 21% | differentiation response [16] -4.57%
65.7%: double positive events [6]

COc1ccc2oc(-c3ccco3)cc(=O)c2c1
59.1%: double positive events [6]
inactive: percent of DMSO control GFP [1] 103% | GFP response vs DMSO [2] 92.4% | percent response of DMSO control [3] 100% | GFP response vs DMSO [4] 88% | GFP response, % of DMSO [5] 83.7% | vesicle binding response [6] 23.9% | inhibition [7] -8.9% | superoxide response (% of plate) [8] 96.6% | aptamer binding inhibition [9] 3% | response [10] -0.39% | inhibition [11] -28.7% | response [12] 2.89% | binding (% of control) [13] 100% | efflux inhibition (fraction of control) [14] -0.28 | inhibition [15] 8% | differentiation response [16] -3.4%

C=C(C)Cn1c(NCCOC)nc2c1c(=O)[nH]c(=O)n2C
64.5%: double positive events [6]
inactive: percent of DMSO control GFP [1] 103% | GFP response vs DMSO [2] 112% | percent response of DMSO control [3] 104% | GFP response vs DMSO [4] 96.6% | GFP response, % of DMSO [5] 98.8% | vesicle binding response [6] 327% | inhibition [7] -5.64% | superoxide response (% of plate) [8] 98.4% | aptamer binding inhibition [9] 3% | response [10] 3.03% | inhibition [11] -1.55% | response [12] -1.65% | binding (% of control) [13] 99.8% | efflux inhibition (fraction of control) [14] -0.07 | inhibition [15] -4% | differentiation response [16] 0.24%

COc1cccc(NC(=O)C2CC(=O)OC23CCOC(C)(C)C3)c1 (stereo not given)
inactive: percent of DMSO control GFP [1] 93.7% | GFP response vs DMSO [2] 137% | percent response of DMSO control [3] 95.2% | GFP response vs DMSO [4] 80.9% | GFP response, % of DMSO [5] 94.2% | vesicle binding response [6] 24.9% | inhibition [7] 19.1% | superoxide response (% of plate) [8] 88.5% | aptamer binding inhibition [9] 2% | response [10] -4.19% | inhibition [11] 0.76% | response [12] -0.08% | binding (% of control) [13] 101% | efflux inhibition (fraction of control) [14] -0.13 | inhibition [15] 9% | differentiation response [16] -2.46%
58.3%: double positive events [6]

CC1=C(/C=C/C(C)=C/C=C/C(C)=C/C(=O)O)C(C)(C)CCC1
inactive: percent of DMSO control GFP [1] 106% | GFP response vs DMSO [2] 106% | percent response of DMSO control [3] 103% | GFP response vs DMSO [4] 125% | GFP response, % of DMSO [5] 121% | vesicle binding response [6] 194% | inhibition [7] -2.82% | superoxide response (% of plate) [8] 93.6% | aptamer binding inhibition [9] 1% | response [10] -11.2% | inhibition [11] -5.9% | response [12] -0.05% | binding (% of control) [13] 101% | efflux inhibition (fraction of control) [14] 0.04 | inhibition [15] -2% | differentiation response [16] -6.96%
62.6%: double positive events [6]

CCC(NC(C)C)C(O)c1ccc(O)c(O)c1 (stereo not given)
60.7%: double positive events [6]
active: response [10] 46%
inactive: percent of DMSO control GFP [1] 103% | GFP response vs DMSO [2] 102% | percent response of DMSO control [3] 100% | GFP response vs DMSO [4] 104% | GFP response, % of DMSO [5] 112% | vesicle binding response [6] 170% | inhibition [7] -11.3% | superoxide response (% of plate) [8] 86.8% | aptamer binding inhibition [9] 4% | inhibition [11] -1.15% | response [12] 0.42% | binding (% of control) [13] 105% | efflux inhibition (fraction of control) [14] -0.04 | inhibition [15] 2% | differentiation response [16] -0.06%

O=C(Nc1cccc(C(=O)O)c1)/C(=C\c1ccccc1)NC(=O)c1ccccc1
58.1%: double positive events [6]
inactive: percent of DMSO control GFP [1] 105% | GFP response vs DMSO [2] 98.3% | percent response of DMSO control [3] 106% | GFP response vs DMSO [4] 84.8% | GFP response, % of DMSO [5] 100% | vesicle binding response [6] 150% | inhibition [7] -1.49% | superoxide response (% of plate) [8] 95.7% | aptamer binding inhibition [9] 5% | response [10] -3.48% | inhibition [11] 0.49% | response [12] 0.44% | binding (% of control) [13] 99% | efflux inhibition (fraction of control) [14] 0.14 | inhibition [15] 15% | differentiation response [16] 11%
